Autofluor counter: counter-screen for toxin protease inhibitors: compound fluorescence; compound autofluorescence counterscreen, microsphere flow cytometry; stronger effect = higher value; fluorescence intensity (test concentration not listed); 360,000 tested, 3.1% active; AID 624483; in the data active = fluorescence intensity above about 16000; inconclusive = no clear call, values can overlap the other calls
BoNT A protease: inhibitors of Botulinum neurotoxin A light chain protease; inhibition, % at 10 µM; multiplex microsphere protease substrate cleavage, flow cytometry; AID 588499; 360,000 tested, 0.17% active; also: plate controls were buffer without enzyme for full effect and enzyme alone for no effect
MazEF act: increases E. coli MazEF RNase cleavage of RNA; P0AE70; AID 504720; FAM/BHQ RNA-DNA oligo cleavage fluorescence, 5 h; activation, % at 20 µM; 350,000 tested, 0.32% active; in the data active = activation above about 50%
Target sequence (P0AE70 whole entry, looked up): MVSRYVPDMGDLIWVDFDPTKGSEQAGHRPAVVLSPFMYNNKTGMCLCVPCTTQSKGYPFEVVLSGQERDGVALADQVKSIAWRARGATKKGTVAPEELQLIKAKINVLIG
Anthrax LF prot: inhibitors of Bacillus anthracis lethal factor protease; P15917; multiplex microsphere protease cleavage assay, LF; inhibition, % at 10 µM; 360,000 tested, 0.12% active; also: plate controls were buffer without enzyme for full effect and enzyme alone for no effect
DUSP3 inh: blocks human VHR1 dual specificity phosphatase; P51452; recombinant VHR phosphatase, pNPP absorbance; inhibition, % at 13.3 µM; 290,000 tested, 0.52% active; AID 1654; in the data active = inhibition above about 50%
Target sequence (P51452 whole entry, looked up): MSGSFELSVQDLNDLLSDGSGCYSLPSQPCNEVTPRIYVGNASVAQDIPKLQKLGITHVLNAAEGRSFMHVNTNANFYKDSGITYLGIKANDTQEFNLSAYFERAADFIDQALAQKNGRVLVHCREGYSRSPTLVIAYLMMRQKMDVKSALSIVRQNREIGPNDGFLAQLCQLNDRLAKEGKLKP
BoNT-F LC inh: BoNT F light chain protease inhibition | Multiplex microsphere protease cleavage assay, flow cytometry | inhibition, % at 10 µM | 360,000 tested, 0.22% active; in the data active = inhibition above about 35%, passing the limit was not always enough; inconclusive = no clear call, values can overlap the other calls; also: plate controls were buffer without enzyme for full effect and enzyme alone for no effect
Starred values were filed as active, the others as inactive; ? = inconclusive; . = no result given; ! = repeats disagree. Hits are enriched below; roughly 4.1% of the tested compounds scored in any of these assays. Rule as the data show it, unless noted: active = inhibition above about 30%; inconclusive = no clear call, values can overlap the other calls; inactive = below that.

SMILES | Autofluor counter | BoNT A protease | MazEF act | Anthrax LF prot | DUSP3 inh | BoNT-F LC inh
CC(=O)Nc1ccc(SCc2c(C)noc2C)cc1 | 3175 | 0 | 3 | 30* | 6 | 27
CCC(Sc1ncccc1C(=O)OC(C)C)C(=O)N1CCOCC1 (configuration not stated) | 22945* | ? | 8 | -10 | 29 | -2
Cn1ccc2c(-c3ccc(C(F)(F)F)cc3)cc3c(c21)C1CCC3O1 (configuration not stated) | 5675 | 1 | . | -3 | . | 6
Cc1ccccc1NC(=O)CNc1ccc(Cl)c(C(F)(F)F)c1 | 2643 | 0 | 2 | -1 | 58* | -5
CCOC(=O)c1cccnc1SCC(=O)NCc1ccccc1 | 19817* | 1 | 5 | -2 | -13 | 1
Cc1cc(/C=C2\C(=O)NC(=O)N(Cc3ccccc3)C2=O)c(C)n1C1CC1 | 2695 | 0 | 725* | -4 | 28 | 5
Cc1cc(C)nc(N2CCC(C(=O)NC3CC3)CC2)n1 | 4354 | 0 | 4 | -2 | 7 | -1
COc1ccc(-n2c(SCC(=O)Nc3cc(C)on3)nc3c(c2=O)SCC3)cc1 | 4141 | 0 | -2 | 3 | -12 | -2
Cn1c(CC(=O)Nc2ccccc2Cl)nnc1SCC(=O)NC1=NCCS1 | 6317 | -3 | 9 | -1 | 19 | -2
CCOCCCNC(=O)c1cc2cc3cc(OC)ccc3nc2o1 | 3995 | 5 | 9 | -3 | 53* | 23
C=CCn1c(N2C(=O)CC(Cc3ccccc3)C2=O)nc2ccccc21 (configuration not stated) | 22688* | -1 | 2 | -2 | -4 | -2
Cc1ccc(CSc2ncn(-c3ccccc3)n2)cc1 | 24543* | ? | 8 | -5 | 11 | -8
COc1ccc(CNC(=O)C(C#N)c2nc3ccccc3nc2N2CCN(C)CC2)cc1 (configuration not stated) | 3038 | 0 | 0 | -3 | 8 | -6
CCN(CC)CCCn1c2c(c(SCC(=O)Nc3ccc4c(c3)OCCO4)nc1=O)CCC2 | 5626 | -3 | 8 | -2 | . | -7
CCCCN(C(=O)c1c(C)noc1C)c1c(N)n(CCC)c(=O)[nH]c1=O | 4020 | 0 | 3 | -1 | . | 6
CN(Cc1cnn(-c2ccc(F)cc2)c1)C(=O)[C@H]1O[C@@H](n2ccc(=O)[nH]c2=O)[C@H](O)[C@@H]1O | 5550 | 0 | . | 6 | . | 5
Cc1ccccc1-c1nc(CN2CCC(C(=O)NCc3cccnc3)CC2)c(C)o1 | 22517* | ? | -6 | -8 | -5 | -3
N=c1c(S(=O)(=O)c2ccc(Cl)cc2)cc2c(=O)n3ccccc3nc2n1CCN1CCOCC1 | 21495* | 5 | 14 | 6 | 6 | 6
Cc1ccc(C)c(-c2ccc(=O)n(Cc3ccc(F)cc3Cl)n2)c1 | 3547 | -1 | 1 | 9 | 5 | 6
COc1cc(OC)nc(NC(C)=O)n1 | 23958* | -4 | -6 | -1 | 17 | -4
O=C(Nc1cccc2c1CCCC2)c1ccco1 | 20290* | 10 | -1 | -4 | -10 | 5
CCOc1cc(C(=O)OCC(=O)Nc2cc(C)on2)cc(OCC)c1OCC | 22120* | -5 | -2 | 3 | 29 | -6
COc1ccc(NC(=O)CN(C)C(=O)c2ccc3ccccc3c2)cc1 | 4354 | -1 | 6 | 2 | . | 6
COc1cnc(-c2ccccn2)nc1Sc1ccc(Cl)cc1 | 21806* | ? | -14 | -2 | 25 | -6
CCOc1ccc(-c2cc(C(=O)Nc3cccc(C(F)(F)F)c3)[nH]n2)c(C)c1 | 4084 | 0 | . | -6 | . | 3
Cc1ccc2c(c1)N(CC(=O)N1CCCc3ccccc31)C(=O)CO2 | 16620* | -1 | 6 | -4 | -7 | -1
Cc1ccc(C)c(CSc2nnc([C@@H](N)C(C)C)o2)c1 | 16262* | 0 | -2 | 2 | 14 | -4
O=S1(=O)CC(N2CCN(CCO)CC2)CN1Cc1cn(Cc2ccccc2)nn1 (configuration not stated) | 5758 | 1 | . | 2 | . | -3
CCN(CC)C(=O)c1cccc(-c2csc(C(C)(O)c3cccc(F)c3)n2)c1 (configuration not stated) | 3840 | 0 | . | 4 | . | 2

High-throughput results as filed in PubChem BioAssay.
